Common to all, as to test: NCI-60 one-dose screen, 48 h (100 = growth as untreated, 0 = no growth, -100 = all killed)
For one test, the system named is NCI-H23 lung. Conditions: 10 µM unless noted.
For a further test, the system named is NCI-H226 lung. Conditions: 10 µM unless noted.
A further test relates to NCI-H322M lung. Conditions: 10 µM unless noted.
A further test relates to HOP-62 NSCLC. Conditions: 10 µM unless noted.
The next test deals with NCI-H460 lung. Particulars: 10 µM unless noted.
The test system of the next test is HOP-92 NSCLC. Particulars: 10 µM unless noted.
For another test, the system named is NCI-H522 lung. Conditions: 10 µM unless noted.
The next test concerns A549/ATCC NSCLC. Conditions: 10 µM unless noted.
For another test, the system named is 786-0 renal. Conditions: 10 µM unless noted.
A further test relates to COLO 205 colon. Conditions: 10 µM unless noted.
The test system of another test is DU-145 prostate. Particulars: 10 µM unless noted.
The next test deals with K-562 leukemia. Conditions: 10 µM unless noted.
In a further test the test system is MALME-3M melanoma. Particulars: 10 µM unless noted.
The next test deals with MDA-MB-231 breast. Conditions: 10 µM unless noted.
The subject of another test is RXF 393 renal. Particulars: 10 µM unless noted.
Another test has as its system SF-268 CNS. Conditions: 10 µM unless noted.
A further test concerns SF-295 CNS. Conditions: 10 µM unless noted.
The test system of another test is SF-539 CNS. Conditions: 10 µM unless noted.
For a further test, the system named is UACC-257 melanoma. Particulars: 10 µM.
In a further test the test system is M14 melanoma. Particulars: 10 µM unless noted.

SMILES strings stand for the structures. About 83,000 compounds went through this panel and 20% of them were active in at least one assay; those are over-represented in the sample as a whole.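 How to read the values: 0–100, growth inhibition (40 = 60% inhibited); 0, no net growth; -100 to 0, cell death (-40 = 40% of starting cells died; -100 = all dead).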 Values without a mark were called inactive. Calls of active or inactive are those of the source. The calls were made as follows: active = growth percent below 10; inactive = the rest.

`O=C(/C=C1\C=CN(CCCCO)c2ccccc21)n1ccc2ccccc21`: the growth with NCI-H23 lung was 101%; in the test on NCI-H226 lung, 86.4%; in the test on NCI-H322M lung it was 102%; with HOP-62 NSCLC, 84.2%; with NCI-H460 lung it was 103%; in the test on HOP-92 NSCLC, 98.4%. The growth with NCI-H522 lung was 99.7%; with A549/ATCC NSCLC, 105%; in the test on 786-0 renal, 107%; with COLO 205 colon, 104%; with DU-145 prostate, 107%; in the test with K-562 leukemia, 109%. In addition, the growth with MALME-3M melanoma is 99.2%; with MDA-MB-231 breast, 98.5%; in the test on RXF 393 renal, 113%; with SF-268 CNS it was 107%; in the test on SF-295 CNS it was 103%; with SF-539 CNS, 98.6%. In addition, the results for the growth in the test on UACC-257 melanoma and in the test on M14 melanoma were 105% and 94.6%, respectively.
`COc1ccc(-c2nc3cc(Cl)c(Cl)cc3n2CC(=O)N=Nc2c(O)[nH]c3ccccc23)cc1`: the growth in the test with NCI-H23 lung is 31.4%; in the test with NCI-H226 lung it was -8.79% (active); with NCI-H322M lung it was 70.3%; in the test with HOP-62 NSCLC, 45.3%; with NCI-H460 lung it was 30.3%; with HOP-92 NSCLC, 24.1%. The growth in the test on NCI-H522 lung is 87.9%; in the test on A549/ATCC NSCLC it was 27.8%; with 786-0 renal, 100%; in the test with COLO 205 colon, 55%; in the test with DU-145 prostate, -11.4% (active); in the test with K-562 leukemia it was 28.7%. For the same compound, the growth was 35.9% in the test on MALME-3M melanoma; 54.2% with MDA-MB-231 breast; -21.8% (active) with RXF 393 renal; 64.4% in the test on SF-268 CNS; 79.4% with SF-295 CNS; 13.7% in the test on SF-539 CNS. Moreover, the growth is 95.7% with UACC-257 melanoma and 50.5% in the test on M14 melanoma.
For `CCc1ccc(NC(=O)N[C@@H](Cc2cccc(F)c2)C(=O)N[C@@H]2C(=O)N3CCC[C@H]3C(=O)N3CCCC[C@H]3C(=O)N[C@@H](C)C(=O)N3C[C@H](C)C[C@H]3C(=O)O[C@H]2C)c(F)c1`, the growth with NCI-H23 lung was 31.7%; in the test with NCI-H226 lung it was -2.16% (active); in the test on NCI-H322M lung, 46%; in the test with HOP-62 NSCLC it was 43%; in the test with NCI-H460 lung, 15.4%; in the test with HOP-92 NSCLC, -0.342% (active). Further, the growth in the test on NCI-H522 lung is 26.8%; in the test with A549/ATCC NSCLC, 33.3%; with 786-0 renal, 37.1%; with COLO 205 colon, -26.4% (active); with DU-145 prostate it was 25.2%; in the test with K-562 leukemia, 17.5%. Further, the growth with MALME-3M melanoma is 41.4%; with MDA-MB-231 breast, 26.8%; in the test on RXF 393 renal, -10.1% (active); in the test with SF-268 CNS, 34.9%; with SF-295 CNS, 4.24% (active); with SF-539 CNS, 29.8%. Further, the growth in the test on UACC-257 melanoma is 22.2%; in the test with M14 melanoma it was 22%.
On to `CCOC(=O)c1c(Nc2ccccc2)nn2c(-c3ccc(Br)cc3)ccnc12`, for which the growth with NCI-H23 lung was 64.9%; in the test on NCI-H226 lung, 63.3%; in the test on NCI-H322M lung, 79.1%; with HOP-62 NSCLC it was 47.4%; with NCI-H460 lung, 33.9%; in the test on HOP-92 NSCLC, 28.2%. The growth was 80.9% with NCI-H522 lung; 56.4% in the test on A549/ATCC NSCLC; 54.3% in the test on 786-0 renal; 80.1% with COLO 205 colon; 77.8% in the test on DU-145 prostate; 78.9% with K-562 leukemia. In addition, the growth was 75% in the test with MALME-3M melanoma; 70.4% in the test on MDA-MB-231 breast; -12.3% (active) in the test with RXF 393 renal; 68.7% in the test on SF-268 CNS; 77.2% in the test with SF-295 CNS; 63.8% in the test with SF-539 CNS. Besides, the growth is 103% in the test with UACC-257 melanoma and 88.6% in the test with M14 melanoma.
As to `C/C(=C(/C)C1CC1CCN(C(=O)c1ccc([N+](=O)[O-])cc1)S(=O)(=O)c1ccc(C)cc1)C1CCCCC1` (stereo not given), the growth is 87.2% in the test on NCI-H23 lung; 90.8% with NCI-H226 lung; 100% in the test with NCI-H322M lung; 109% with HOP-62 NSCLC; 98.6% in the test on NCI-H460 lung; -49% (active) with HOP-92 NSCLC. Moreover, the growth with NCI-H522 lung was 83.8%; in the test on A549/ATCC NSCLC, 97.8%; in the test with 786-0 renal, 96.2%; with COLO 205 colon, 112%; with DU-145 prostate, 96.6%; in the test on K-562 leukemia, 74.7%. The growth with MALME-3M melanoma is 98.3%; in the test with MDA-MB-231 breast, 97.3%; with RXF 393 renal it was 105%; in the test on SF-268 CNS, 96.5%; with SF-295 CNS it was 104%; with SF-539 CNS it was 100%. In addition, the growth was 96.9% with UACC-257 melanoma and 97.7% with M14 melanoma.
As to `COc1ccc(Cn2cc3c(c2-c2ccccc2)CCCc2cnoc2-3)cc1`, the growth in the test on NCI-H23 lung was 77.6%; with NCI-H226 lung it was 79%; in the test with NCI-H322M lung it was 76%; in the test with HOP-62 NSCLC, 63.8%; in the test with NCI-H460 lung, 26.9%; in the test with HOP-92 NSCLC, 72%. Moreover, the growth in the test with NCI-H522 lung was 34.9%; in the test on A549/ATCC NSCLC it was 56.6%; in the test on 786-0 renal, 73.3%; in the test on COLO 205 colon, 40.9%; in the test with DU-145 prostate, 78.9%; with K-562 leukemia, 28.5%. The growth with MALME-3M melanoma is 41.9%; in the test on MDA-MB-231 breast, 60.8%; with RXF 393 renal it was 76.4%; in the test with SF-268 CNS, 73.1%; in the test with SF-295 CNS, 30%; in the test with SF-539 CNS, 52.6%. The figures for the growth with UACC-257 melanoma and in the test on M14 melanoma were 76% and 40.5%, respectively.
In the case of `O=C1CSC(=O)N1Cc1cc2ccccc2nc1Cl`, the growth in the test on NCI-H23 lung is 99.7%; in the test on NCI-H226 lung, 102%; in the test on NCI-H322M lung, 108%; in the test on HOP-62 NSCLC, 101%; with NCI-H460 lung, 106%; in the test with HOP-92 NSCLC it was 94.5%. Besides, the growth with NCI-H522 lung is 94.3%; in the test on A549/ATCC NSCLC it was 99.6%; with 786-0 renal, 100%; in the test on COLO 205 colon, 109%; in the test with DU-145 prostate it was 104%; in the test on K-562 leukemia it was 99.8%. Moreover, the growth in the test with MALME-3M melanoma is 94.2%; with MDA-MB-231 breast it was 103%; in the test on RXF 393 renal, 96%; in the test with SF-268 CNS it was 99.1%; with SF-295 CNS, 101%; in the test on SF-539 CNS, 108%. For the same compound, the growth in the test with UACC-257 melanoma and in the test with M14 melanoma was 103% each time.
For `O=C(O)CNS(=O)(=O)c1ccc(Oc2ccc(S(=O)(=O)NCC(=O)O)cc2)cc1`, the growth was 101% in the test on NCI-H23 lung; 107% in the test on NCI-H226 lung; 101% in the test with NCI-H322M lung; 91.9% in the test on HOP-62 NSCLC; 101% in the test with NCI-H460 lung; 103% with HOP-92 NSCLC. In addition, the growth in the test with NCI-H522 lung is 94.7%; with A549/ATCC NSCLC, 101%; in the test on 786-0 renal, 100%; with COLO 205 colon, 109%; with DU-145 prostate, 105%; in the test on K-562 leukemia, 94.3%. For the same compound, the growth is 99.1% in the test with MALME-3M melanoma; 102% with MDA-MB-231 breast; 112% in the test on RXF 393 renal; 96.6% in the test with SF-268 CNS; 113% in the test with SF-295 CNS; 92.7% in the test with SF-539 CNS. For the same compound, the values for the growth with UACC-257 melanoma and in the test with M14 melanoma were 102% and 100%, respectively.

Values taken from PubChem BioAssay (NCI).
